# Measurements published in paper PMC7862700, “An all-to-all approach to the identification of sequence-specific readers for epigenetic DNA modifications on cytosine”.
# Legend:
# Experiment in all cases: DAPPL (digital affinity profiling via proximity ligation, sequencing); 10 mM Tris-HCl pH 7.5, 50 mM NaCl, 1 mM DTT, 4% glycerol, room temperature, 30 min; GST-TFs on glutathione beads, 16-mer random dsDNA library, 0.1% formaldehyde crosslink after washing; high values mean tight binding
# Conditions in all cases: protein: recombinant; tags: N-terminal GST; dsDNA, one strand shown
# FLI1 = target: T1, FLI1 (Homo sapiens, UniProt Q01543 1-452)
# T1 sequence: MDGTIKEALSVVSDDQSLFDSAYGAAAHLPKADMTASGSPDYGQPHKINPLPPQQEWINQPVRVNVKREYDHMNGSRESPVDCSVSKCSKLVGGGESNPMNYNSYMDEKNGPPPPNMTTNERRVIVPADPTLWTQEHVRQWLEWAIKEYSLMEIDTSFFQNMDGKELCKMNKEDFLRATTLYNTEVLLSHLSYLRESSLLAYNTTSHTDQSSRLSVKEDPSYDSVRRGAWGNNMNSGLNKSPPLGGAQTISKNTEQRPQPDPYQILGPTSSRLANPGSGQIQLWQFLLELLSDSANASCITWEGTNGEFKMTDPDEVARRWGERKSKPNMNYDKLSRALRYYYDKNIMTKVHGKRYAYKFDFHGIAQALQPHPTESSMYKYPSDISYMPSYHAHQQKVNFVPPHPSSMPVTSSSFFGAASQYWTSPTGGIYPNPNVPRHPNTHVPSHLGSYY
# How it was run: (§1)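 Yeast served to express human transcription factors as GST fusions, which were then captured on glutathione beads and labelled with DNA barcodes. Pooled with a tag-only sample, they were incubated with 200 nmole of a 16-mer random double-stranded DNA library for 30 min at room temperature in Tris/NaCl/DTT/glycerol buffer, washed, crosslinked with 0.1% formaldehyde, ligated by proximity, amplified by PCR and sequenced. Dividing each hexamer's read frequency for a factor by its frequency for the tag-only sample gives the binding signal.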
# ERG = target: T2, ERG (Homo sapiens, UniProt P11308 1-479)
# T2 sequence: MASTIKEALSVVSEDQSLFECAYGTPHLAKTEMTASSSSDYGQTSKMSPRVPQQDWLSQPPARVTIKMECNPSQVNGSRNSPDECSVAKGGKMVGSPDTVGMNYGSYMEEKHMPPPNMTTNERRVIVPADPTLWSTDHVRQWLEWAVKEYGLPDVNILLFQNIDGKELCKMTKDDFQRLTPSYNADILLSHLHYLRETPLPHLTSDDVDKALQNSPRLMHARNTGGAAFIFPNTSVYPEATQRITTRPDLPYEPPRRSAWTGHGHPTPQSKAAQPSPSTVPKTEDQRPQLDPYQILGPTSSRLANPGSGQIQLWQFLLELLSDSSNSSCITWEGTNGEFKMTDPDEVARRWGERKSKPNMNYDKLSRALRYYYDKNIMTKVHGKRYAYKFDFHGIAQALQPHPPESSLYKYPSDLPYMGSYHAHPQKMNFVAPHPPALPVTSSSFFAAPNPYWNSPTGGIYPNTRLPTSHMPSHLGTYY
# How it was run: as §1
# EHF = target: T3, EHF (Homo sapiens, UniProt Q9NZC4 1-300)
# T3 sequence: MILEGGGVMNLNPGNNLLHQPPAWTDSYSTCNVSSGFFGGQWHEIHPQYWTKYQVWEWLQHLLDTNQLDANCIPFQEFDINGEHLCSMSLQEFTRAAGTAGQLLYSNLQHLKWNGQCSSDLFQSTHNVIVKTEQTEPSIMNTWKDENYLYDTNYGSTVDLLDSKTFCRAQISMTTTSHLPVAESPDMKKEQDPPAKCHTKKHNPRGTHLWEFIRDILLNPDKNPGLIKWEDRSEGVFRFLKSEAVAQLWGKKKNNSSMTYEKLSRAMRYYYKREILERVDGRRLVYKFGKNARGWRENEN
# How it was run: as §1
# SPI1 = SPI1 (Homo sapiens, UniProt P17947 1-270)
# How it was run: as §1
# ELK3 = target: T4, ELK3 (Homo sapiens, UniProt P41970 1-407)
# T4 sequence: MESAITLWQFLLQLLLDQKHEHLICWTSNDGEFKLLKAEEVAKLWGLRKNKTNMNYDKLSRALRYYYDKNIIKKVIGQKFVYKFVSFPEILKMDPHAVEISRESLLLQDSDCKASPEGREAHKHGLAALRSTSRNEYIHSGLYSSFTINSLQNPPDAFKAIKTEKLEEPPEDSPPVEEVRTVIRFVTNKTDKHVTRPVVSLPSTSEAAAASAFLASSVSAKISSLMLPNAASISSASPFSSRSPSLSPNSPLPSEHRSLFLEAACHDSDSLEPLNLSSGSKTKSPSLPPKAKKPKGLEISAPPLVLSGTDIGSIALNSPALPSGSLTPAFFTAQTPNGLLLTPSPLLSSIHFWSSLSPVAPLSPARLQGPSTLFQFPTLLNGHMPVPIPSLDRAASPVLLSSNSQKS
# How it was run: as §1
# SPIC = target: T5, SPIC (Homo sapiens, UniProt Q8N5J4 1-248)
# T5 sequence: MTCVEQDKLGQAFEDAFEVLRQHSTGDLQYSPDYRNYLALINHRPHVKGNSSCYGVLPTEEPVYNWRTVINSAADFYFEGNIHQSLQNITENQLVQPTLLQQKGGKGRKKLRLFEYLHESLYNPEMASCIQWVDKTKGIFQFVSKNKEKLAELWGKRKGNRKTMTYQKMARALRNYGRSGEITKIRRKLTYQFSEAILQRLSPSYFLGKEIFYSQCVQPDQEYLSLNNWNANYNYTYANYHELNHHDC
# How it was run: as §1
# ELF4 = ELF4 (Homo sapiens, UniProt Q99607 1-663)
# Sequence of ELF4 (Q99607 whole entry): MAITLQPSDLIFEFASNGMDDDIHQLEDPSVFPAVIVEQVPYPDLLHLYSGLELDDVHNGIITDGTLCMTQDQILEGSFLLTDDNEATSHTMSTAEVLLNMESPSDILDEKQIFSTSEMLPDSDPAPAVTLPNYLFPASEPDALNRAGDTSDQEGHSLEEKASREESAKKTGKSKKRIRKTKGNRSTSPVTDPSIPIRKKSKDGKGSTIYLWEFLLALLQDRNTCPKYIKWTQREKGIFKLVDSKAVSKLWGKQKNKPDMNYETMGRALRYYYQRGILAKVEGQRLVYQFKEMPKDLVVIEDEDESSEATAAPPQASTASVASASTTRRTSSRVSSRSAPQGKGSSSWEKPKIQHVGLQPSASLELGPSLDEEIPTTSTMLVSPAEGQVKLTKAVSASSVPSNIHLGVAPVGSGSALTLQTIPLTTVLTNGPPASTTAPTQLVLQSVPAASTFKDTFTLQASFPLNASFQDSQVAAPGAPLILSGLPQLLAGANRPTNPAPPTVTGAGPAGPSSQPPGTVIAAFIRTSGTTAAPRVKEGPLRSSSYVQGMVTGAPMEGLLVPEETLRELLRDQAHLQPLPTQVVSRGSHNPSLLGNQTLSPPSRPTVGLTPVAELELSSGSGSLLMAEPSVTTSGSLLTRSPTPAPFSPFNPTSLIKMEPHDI
# How it was run: as §1
# ELK4 = target: T6, ELK4 (Homo sapiens, UniProt P28324-2 1-405)
# T6 sequence: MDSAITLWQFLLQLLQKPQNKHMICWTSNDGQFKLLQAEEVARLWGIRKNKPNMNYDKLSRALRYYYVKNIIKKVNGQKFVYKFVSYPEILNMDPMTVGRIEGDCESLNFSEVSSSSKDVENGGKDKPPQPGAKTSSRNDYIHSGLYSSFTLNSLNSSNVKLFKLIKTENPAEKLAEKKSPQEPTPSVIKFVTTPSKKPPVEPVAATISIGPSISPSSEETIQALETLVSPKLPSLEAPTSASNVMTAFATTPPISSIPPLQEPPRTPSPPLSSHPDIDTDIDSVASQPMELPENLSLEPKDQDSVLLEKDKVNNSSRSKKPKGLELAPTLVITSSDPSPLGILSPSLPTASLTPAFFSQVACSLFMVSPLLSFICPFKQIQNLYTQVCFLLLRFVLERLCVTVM
# How it was run: as §1
# ELF3 = target: T7, ELF3 (Homo sapiens, UniProt P78545 1-371)
# T7 sequence: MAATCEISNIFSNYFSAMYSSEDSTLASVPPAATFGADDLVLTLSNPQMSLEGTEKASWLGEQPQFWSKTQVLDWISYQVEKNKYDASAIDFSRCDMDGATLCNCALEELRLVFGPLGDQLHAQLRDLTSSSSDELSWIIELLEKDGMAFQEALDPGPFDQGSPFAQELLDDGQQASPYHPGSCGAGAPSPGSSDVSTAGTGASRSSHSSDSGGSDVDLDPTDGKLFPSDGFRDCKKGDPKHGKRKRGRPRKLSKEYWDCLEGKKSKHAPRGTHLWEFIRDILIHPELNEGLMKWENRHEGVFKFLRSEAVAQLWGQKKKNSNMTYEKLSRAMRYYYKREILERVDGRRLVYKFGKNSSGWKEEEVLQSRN
# How it was run: as §1
# ETV1 = ETV1 (Homo sapiens, UniProt P50549 1-477)
# Sequence of ETV1 (P50549 whole entry): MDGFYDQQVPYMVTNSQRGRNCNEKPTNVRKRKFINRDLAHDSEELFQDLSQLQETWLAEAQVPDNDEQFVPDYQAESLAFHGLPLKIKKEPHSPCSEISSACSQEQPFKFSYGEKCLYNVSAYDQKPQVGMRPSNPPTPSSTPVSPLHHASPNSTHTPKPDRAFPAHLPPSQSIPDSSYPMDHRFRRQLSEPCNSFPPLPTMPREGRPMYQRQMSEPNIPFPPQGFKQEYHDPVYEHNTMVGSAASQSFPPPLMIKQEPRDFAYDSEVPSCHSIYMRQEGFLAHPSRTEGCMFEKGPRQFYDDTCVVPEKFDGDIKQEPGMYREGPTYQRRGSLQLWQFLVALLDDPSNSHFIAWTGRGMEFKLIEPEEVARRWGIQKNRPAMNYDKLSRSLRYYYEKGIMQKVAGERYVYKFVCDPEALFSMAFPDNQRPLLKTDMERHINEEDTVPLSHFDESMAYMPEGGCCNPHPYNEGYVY
# How it was run: as §1
# ERF = target: T8, ERF (Homo sapiens, UniProt P50548 1-548)
# T8 sequence: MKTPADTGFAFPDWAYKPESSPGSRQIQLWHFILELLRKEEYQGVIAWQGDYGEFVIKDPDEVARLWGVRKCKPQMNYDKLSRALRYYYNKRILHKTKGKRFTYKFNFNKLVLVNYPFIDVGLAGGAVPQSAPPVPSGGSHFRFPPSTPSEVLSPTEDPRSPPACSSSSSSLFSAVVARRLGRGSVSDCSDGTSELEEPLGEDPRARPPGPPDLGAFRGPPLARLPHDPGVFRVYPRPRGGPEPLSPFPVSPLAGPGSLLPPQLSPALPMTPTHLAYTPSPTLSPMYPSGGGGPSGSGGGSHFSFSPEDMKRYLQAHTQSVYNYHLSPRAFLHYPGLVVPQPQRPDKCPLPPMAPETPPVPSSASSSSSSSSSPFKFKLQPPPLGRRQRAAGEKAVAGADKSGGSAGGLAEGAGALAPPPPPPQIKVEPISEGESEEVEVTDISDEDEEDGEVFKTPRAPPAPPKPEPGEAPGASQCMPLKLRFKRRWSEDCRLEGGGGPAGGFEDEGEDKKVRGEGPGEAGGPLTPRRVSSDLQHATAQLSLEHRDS
# How it was run: as §1
# ETV7 = target: T9, ETV7 (Homo sapiens, UniProt Q9Y603 1-341)
# T9 sequence: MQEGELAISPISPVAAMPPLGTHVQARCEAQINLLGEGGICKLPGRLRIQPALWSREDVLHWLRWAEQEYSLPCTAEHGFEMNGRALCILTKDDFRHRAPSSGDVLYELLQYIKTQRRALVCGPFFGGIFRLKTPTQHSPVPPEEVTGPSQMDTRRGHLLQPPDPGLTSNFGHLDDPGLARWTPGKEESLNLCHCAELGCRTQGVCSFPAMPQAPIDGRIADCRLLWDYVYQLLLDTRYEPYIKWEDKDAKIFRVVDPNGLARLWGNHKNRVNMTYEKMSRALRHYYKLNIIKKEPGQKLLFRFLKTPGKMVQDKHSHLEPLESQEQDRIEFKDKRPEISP
# How it was run: as §1
# ETV6 = ETV6 (Homo sapiens, UniProt P41212 1-452)
# Sequence of ETV6 (P41212 whole entry): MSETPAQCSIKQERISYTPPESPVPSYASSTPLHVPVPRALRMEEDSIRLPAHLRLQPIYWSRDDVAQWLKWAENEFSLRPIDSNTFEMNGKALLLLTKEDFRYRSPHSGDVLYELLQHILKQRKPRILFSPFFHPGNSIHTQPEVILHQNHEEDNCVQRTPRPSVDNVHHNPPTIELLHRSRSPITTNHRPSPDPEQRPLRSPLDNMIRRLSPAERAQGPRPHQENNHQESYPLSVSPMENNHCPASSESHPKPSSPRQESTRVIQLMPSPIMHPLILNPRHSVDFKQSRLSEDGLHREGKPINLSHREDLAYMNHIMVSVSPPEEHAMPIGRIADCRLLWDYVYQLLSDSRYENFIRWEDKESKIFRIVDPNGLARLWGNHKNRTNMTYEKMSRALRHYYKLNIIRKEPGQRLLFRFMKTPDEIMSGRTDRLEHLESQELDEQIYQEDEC
# How it was run: as §1
sequence,measurement,setting,value
GTCACG,binding signal,FLI1,"1.09 fold enrichment (6-mer frequency, TF over GST control)"
same,binding signal,ERG,"1.06 fold enrichment (6-mer frequency, TF over GST control)"
same,binding signal,EHF,"1.07 fold enrichment (6-mer frequency, TF over GST control)"
same,binding signal,SPI1,"1.05 fold enrichment (6-mer frequency, TF over GST control)"
same,binding signal,ELK3,"1.02 fold enrichment (6-mer frequency, TF over GST control)"
same,binding signal,SPIC,"1.04 fold enrichment (6-mer frequency, TF over GST control)"
same,binding signal,ELF4,"1.07 fold enrichment (6-mer frequency, TF over GST control)"
same,binding signal,ELK4,"1.08 fold enrichment (6-mer frequency, TF over GST control)"
same,binding signal,ELF3,"1.02 fold enrichment (6-mer frequency, TF over GST control)"
same,binding signal,ETV1,"1.1 fold enrichment (6-mer frequency, TF over GST control)"
same,binding signal,ERF,"1.08 fold enrichment (6-mer frequency, TF over GST control)"
same,binding signal,ETV7,"1.04 fold enrichment (6-mer frequency, TF over GST control)"
same,binding signal,ETV6,"1.04 fold enrichment (6-mer frequency, TF over GST control)"
